The values that follow come from the supplement of paper PMC8728848.

Holding throughout (test): glycan array binding signal (z-score within array); higher = stronger binding
Conditions in all cases: glycan notation: IUPAC condensed, linker removed

Experiment [1] addresses Neu5Ac(a2-3)Gal(b1-3)GalNAc(b1-4)Gal(b1-4)Glc. The essentials: (§1)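 Glycan array binding is given as a within-array Z-score, which can be read as non-binding when negative. The arrays, 3228 of them, came from the Consortium for Functional Glycomics database and were retained only where the protein sequence was available. Z-scores were averaged across arrays of the same protein sequence at different concentrations or buffers and across linkers.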

In experiment [2] the target is Neu5Ac(a2-3)Gal(b1-3)GalNAc(b1-4)[Neu5Ac(a2-3)]Gal(b1-4)Glc. The essentials:
as §1

The target in experiment [3] is Neu5Ac(a2-3)Gal(b1-3)GlcNAc(b1-2)Man(a1-3)[GlcNAc(b1-4)][Neu5Ac(a2-3)Gal(b1-3)GlcNAc(b1-2)Man(a1-6)]Man(b1-4)GlcNAc(b1-4)GlcNAc. The method, boiled down: as §1
The target in the next experiment is Neu5Ac(a2-3)Gal(b1-4)Glc. The method, boiled down: as §1
Experiment [4] has as its target Neu5Ac(a2-3)Gal(b1-4)GlcNAc(b1-3)Gal(b1-4)GlcNAc(b1-3)GalNAc. The essentials: as §1
Experiment [5] addresses Neu5Ac(a2-3)Gal(b1-4)GlcNAc(b1-3)Gal(b1-4)GlcNAc(b1-3)[Neu5Ac(a2-3)Gal(b1-4)GlcNAc(b1-3)Gal(b1-4)GlcNAc(b1-6)]GalNAc. The method, boiled down: as §1
For experiment [6], the target named is Neu5Ac(a2-3)Gal(b1-4)GlcNAc(b1-6)[Neu5Ac(a2-3)Gal(b1-3)]GalNAc. The essentials:
as §1

For experiment [7], the target named is Neu5Ac(a2-3)Gal(b1-4)[Fuc(a1-3)]GlcNAc(b1-3)GalNAc. The essentials: as §1
Experiment [8] concerns the target Neu5Ac(a2-6)Gal(b1-4)GlcNAc(b1-2)Man(a1-6)[Gal(b1-4)GlcNAc(b1-2)Man(a1-3)]Man(b1-4)GlcNAc(b1-4)GlcNAc. The method, boiled down: as §1
The target in experiment [9] is Neu5Ac(a2-6)Gal(b1-4)GlcNAc(b1-2)Man(a1-6)[GlcNAc(b1-2)Man(a1-3)]Man(b1-4)GlcNAc(b1-4)GlcNAc. The essentials:
as §1

In experiment [10] the target is Neu5Ac(a2-6)Gal(b1-4)GlcNAc(b1-3)Gal(b1-4)GlcNAc(b1-6)[Gal(b1-3)]GalNAc. The method, boiled down:
as §1

The target in experiment [11] is Neu5Ac(a2-6)GlcNAc(b1-4)GlcNAc. The essentials: as §1
Experiment [12] addresses Neu5Ac(a2-8)Neu5Ac(a2-8)Neu5Ac(a2-3)Gal(b1-4)Glc. The essentials: as §1
The target in experiment [13] is Neu5Ac(a2-8)Neu5Ac(a2-8)Neu5Ac(a2-3)[GalNAc(b1-4)]Gal(b1-4)Glc. The method, boiled down:
as §1

Experiment [14] concerns the target Neu5Gc(a2-8)Neu5Gc(a2-6)Gal(b1-4)GlcNAc. The essentials:
as §1

The entries come from a sample that favours the strongest signals as a whole.

B1: CcfD (Bacteroides vulgatus), A6KYX8 (protein)
chain: MKYKNYFKSIIYLALGAFTLGSCEDFLDRQEDEKLTFDKIWESRNTTQQYWLNAMSFLPNENGSLQGDTEPYLGASDECTIAYDRQYRWINFGTWNPSQVPYYKMDHYYKGIRECNIFLQNVYKCSDPLVTKDQLDEWYWQTRFARAYYYFLMMRDYGPVFLLGDDLLDFTASTEELYRPRNTWDQCVNYVVSEMTQCAESGVVLQQSDLPAAKWGLATVGTCHAVISRLLLYSARPLFNGNKLYSTVKNPDAPDFPELSGVKLFPELDNTKWQKAAEAAKKLIDNPCYELYRAGNDNPYEDYYGVTHETWNKELIWTDRYNGLFSWGVGTVPTGVAGTAYGAVGPTQALVDAYAMNTGWYPITGYEADGTPIVEPLSGYELASELEKSSWIYPSGGWSNKADFEIEAPNMYKDREPRFYVTVFFGGNQWLHGNSATSISFAKGGNGNKSHDYPKSGYLCNRFYDHKLNSSEGQWGNITFPVFRLGEIYLNFIEAVLECKKNGVALDPSYEALAMEKWADLRKRAGLDPITSIYGQVSTEELIQLCRKERQIELAFERHRYFDTRTWMIATQTDNGKMYGMNTSCPLDAGMKGTETPDGFWERTAFETRVFQNKHYLYPFSQRELDRNKLLTQNYGW
For the molecule B1, the “glycan array binding signal (z-score)” value in [1] is -0.17; in experiment [2], 2.47; in experiment [3], -0.526; in the experiment with Neu5Ac(a2-3)Gal(b1-4)Glc, -0.589; in experiment [4] it was -0.693; in experiment [5], -0.429. Also, the “glycan array binding signal (z-score)” value in experiment [6] is 5; in experiment [7], -0.078; in experiment [8], 6.49; in experiment [9], 7; in experiment [10], -0.841; in experiment [11], 0.582. Besides, the figures for the “glycan array binding signal (z-score)” value in experiment [12], in experiment [13] and in [14] were -0.871, -0.556 and -1.1, respectively.
